# Compound activity (PubChem BioAssay)
# Anthrax LF inh2 = anthrax lethal factor protease inhibition; P15917; multiplex microsphere protease cleavage assay, LF; inhibition, % at 10 µM; 360,000 compounds, 0.12% hits; also: plate controls were buffer without enzyme for full effect and enzyme alone for no effect
# Target sequence (P15917 whole entry, looked up): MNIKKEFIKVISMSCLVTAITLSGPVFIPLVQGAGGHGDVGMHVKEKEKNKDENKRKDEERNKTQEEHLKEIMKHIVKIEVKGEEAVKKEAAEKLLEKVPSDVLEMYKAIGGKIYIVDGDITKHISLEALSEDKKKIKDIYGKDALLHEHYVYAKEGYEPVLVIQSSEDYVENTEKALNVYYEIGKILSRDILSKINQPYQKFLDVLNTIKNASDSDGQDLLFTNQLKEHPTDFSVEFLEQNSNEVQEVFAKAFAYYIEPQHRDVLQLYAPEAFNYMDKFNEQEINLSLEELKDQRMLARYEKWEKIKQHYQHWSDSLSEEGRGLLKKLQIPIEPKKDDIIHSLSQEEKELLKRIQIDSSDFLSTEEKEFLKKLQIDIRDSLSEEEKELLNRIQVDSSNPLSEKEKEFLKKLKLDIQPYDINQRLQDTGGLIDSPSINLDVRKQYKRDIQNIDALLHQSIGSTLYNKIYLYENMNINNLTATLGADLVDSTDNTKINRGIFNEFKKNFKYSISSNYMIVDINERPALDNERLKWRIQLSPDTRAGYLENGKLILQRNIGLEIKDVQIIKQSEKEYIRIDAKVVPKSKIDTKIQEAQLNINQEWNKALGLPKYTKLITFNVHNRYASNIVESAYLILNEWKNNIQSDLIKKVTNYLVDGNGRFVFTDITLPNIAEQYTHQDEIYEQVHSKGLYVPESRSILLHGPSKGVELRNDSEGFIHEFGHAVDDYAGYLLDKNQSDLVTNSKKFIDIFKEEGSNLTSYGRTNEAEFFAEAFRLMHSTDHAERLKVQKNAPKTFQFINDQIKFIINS
# BoNT F protease = BoNT F light chain protease inhibition | AID 588497 | 360,000 compounds, 0.22% hits | Multiplex microsphere protease cleavage assay, flow cytometry | inhibition, % at 10 µM; in the data active = inhibition above about 35%, passing the limit was not always enough; inconclusive = no clear call, values can overlap the other calls; also: plate controls were buffer without enzyme for full effect and enzyme alone for no effect
# BoNT A protease = BoNT A light chain protease inhibition; 360,000 compounds, 0.17% hits; inhibition, % at 10 µM; multiplex microsphere protease substrate cleavage, flow cytometry; also: plate controls were buffer without enzyme for full effect and enzyme alone for no effect
# Autofluor counter = compound fluorescence in toxin protease inhibitor counterscreen; fluorescence intensity (concentration not given with the values); compound autofluorescence counterscreen, microsphere flow cytometry; active compounds read high; 360,000 compounds, 3.1% hits; in the data active = fluorescence intensity above about 16000; inconclusive = no clear call, values can overlap the other calls
# Numbers without * were called inactive; ? = inconclusive. The list is not random: actives were taken first. Their share in the collection is about 3.5%. Rule as the data show it, unless noted: active = inhibition above about 30%; inconclusive = no clear call, values can overlap the other calls; inactive = below that.
SMILES,Anthrax LF inh2,BoNT F protease,BoNT A protease,Autofluor counter
O=C(O)CCc1nn2c3ccccc3n(CCN3CCCCC3)c2nc1=O,0,-6,-4,17537*
CC(/C=N/NC(=O)Cc1cccn1C)=C\c1ccco1,-7,-6,?,22954*
Cc1ccc2nc(SCCC#N)nc(C)c2c1,1,13,1,4543
COC(=O)c1ccc(CSc2nc3scc(-c4cccs4)c3c(=O)[nH]2)o1,1,4,?,20323*
N#CCc1ccc(NS(=O)(=O)c2cccs2)cc1,-2,-3,-1,16560*
O=C1CN(Cc2cc(=O)oc3cc4c(cc23)CCC4)CCN1,-1,-1,0,2564
COc1cc(C(c2c(C)[nH][nH]c2=O)c2c(C)[nH][nH]c2=O)ccc1OCc1ccc([N+](=O)[O-])cc1,1,-1,3,21766*
Cc1ccc(OCc2nnc(SCC(=O)Nc3cc(C)on3)n2C)cc1,-6,2,2,21396*
CCOC(=O)c1ccccc1NC(=O)COC(=O)CCNS(=O)(=O)c1cccs1,1,19,0,5262
CCOc1ccccc1N=C1SCC(C)N1C(=O)C1CCN(c2ncnc3sc(C)c(C)c23)CC1 (configuration not stated),-5,-19,-1,3739
O=C(O)c1cc[c]([Hg][Cl])cc1,-22,-4,60*,9321
CN(C)CC1CCC/C(=C/c2ccc(Cl)cc2)C1=O (configuration not stated),-6,-34,-2,3282
Cc1ccc(S(=O)(=O)N2CCCCC2)cc1NC(=O)CSc1nc(N)cc(=O)[nH]1,8,4,0,4206
CC1CN(Cc2nc3c(c(=O)n(C)c(=O)n3C)n2Cc2ccccc2)CC(C)O1 (configuration not stated),-1,-8,-1,6003
Cc1cccc(NC(=O)CN(C)S(=O)(=O)c2ccc(Cl)cc2)n1,-3,-5,-1,9907
COc1ccccc1Nc1nnc(SCC(=O)N2CCCC2)s1,0,1,?,23377*
CCOC(=O)c1cnc2c(cnn2C)c1NCCC(O)C(F)(F)F (configuration not stated),-2,4,3,21233*
COc1ccc(CCN2CC(C(=O)N(C)Cc3ccc(C)o3)CCC2=O)cc1 (configuration not stated),-2,-3,0,4174
O=C(CSc1nc2ccccc2c(=O)n1CC1CCCO1)NCC1CCCO1 (configuration not stated),-8,8,?,17453*
CCC(CC)C(=O)Nc1ccc(Sc2ccc([N+](=O)[O-])cc2)cc1,-3,-1,3,19877*
CN(C(=O)c1ccc(NC(=O)Cc2ccc([N+](=O)[O-])cc2)cc1)C1CCCC1,0,8,-1,3132
Cc1ccc(NC(=O)COc2ccc(/C=N/NC(=O)CSCc3ccccc3)cc2)cc1,0,-1,0,22872*
CC(=O)Oc1ccc(-c2cccc(C(=O)NCC(=O)O)c2)cc1,-1,-2,-2,23862*
COc1ccc2[nH]c3nc(SCC(=O)NNC(=O)c4ccc(OC)c(OC)c4)nnc3c2c1,-2,0,1,21437*
CCc1nnc(NC(=O)CCC(=O)Nc2ccccc2)s1,-2,-13,-1,3825
SMILES,Anthrax LF inh2,BoNT F protease,BoNT A protease,Autofluor counter
O=C(c1ccccc1)N1CCCC(C(=O)N2CCCCC2)C1 (configuration not stated),0,6,1,4798
COc1ccc(C)cc1NC(=O)c1ccc2c(c1)OCO2,0,2,2,21822*
CC1(C)CC(=O)C=C(Nc2cccc(F)c2)C1,1,15,4,3926
CN1CCN(C(=O)COc2ccc(S(=O)(=O)NC3CCCCC3)cc2Cl)CC1,-1,3,1,6348
CCCc1cc(C(=O)NNC(=S)NCc2ccccc2)cs1,-6,0,2,22370*
C/C=C/C(=O)OCC(=O)Nc1c(Cl)cccc1Cl,-1,-3,-2,16870*
CCN(CC)S(=O)(=O)c1cccc(C(=O)NC(C)C(c2cccs2)N2CCCC2)c1 (configuration not stated),4,4,1,17341*
O=C(O)c1ccc2nc(-c3ccco3)c(-c3ccco3)nc2c1,-2,-1,-1,2572
CC(=O)c1c(O)cc(C)n(Nc2nc(C)cc(C)n2)c1=O,-2,-3,?,21656*
CCc1ccc(CNCCc2ccccc2F)cc1,-2,-8,0,2112
COc1cccc(Nc2nc3ccccc3nc2NS(=O)(=O)c2cccs2)c1,-6,-2,?,22498*
CC(C)CCOc1ccc(C(=O)NCCC(=O)N2CCOCC2)cc1,-12,6,4,21240*
CSc1nc(N)nc(SCC(=O)c2ccccc2)c1C#N,-1,-11,-1,3015
CN1CCN(c2ccc(CNS(=O)(=O)c3ccsc3)cc2)CC1,3,-11,-1,5666
CCN1C(c2ccccc2)=C(c2ccccc2)S/C1=C\C=C1/SC(=S)N(C)C1=O,44*,-13,98*,5010
CCc1nnc(NC(=O)CSc2nnc(CNc3ccc(F)cc3)n2C2CCCCC2)s1,-5,0,0,16238*
CCn1c(CCCCc2n[nH]c(=S)n2CC)n[nH]c1=S,-6,-3,0,3202
CCOCc1nnc(NC(=O)CS(=O)(=O)c2ccc(C)cc2)s1,-5,-24,-5,4153
CN(CCCNC(=O)C1CCC(=O)N1Cc1ccccc1Cl)c1ccccc1 (configuration not stated),-1,1,1,16389*
Cc1[nH]c2ccccc2c1/C=N/Nc1ccc([N+](=O)[O-])cc1,-25,-136,2,2996
CC(C)CNc1nc(NC(C)(C)C)nc(Oc2ccc(=O)[nH]n2)n1,3,-1,0,4466
O=C(CC(=O)c1c(F)cccc1Cl)c1ccccc1O,-10,20,0,3615
CCCNC(=O)C1(C)CCN(C(=O)c2cccc(C#N)c2)C1 (configuration not stated),6,-7,0,3663
Cc1noc(C)c1C(=O)N1CCN(C(=O)c2sc3cc(Cl)ccc3c2Cl)CC1,-9,1,2,18980*
Cc1ccc(NC(=O)c2oc3ccccc3c2NC(=O)c2ccc3c(c2)OCO3)cc1,0,4,5,20506*
SMILES,Anthrax LF inh2,BoNT F protease,BoNT A protease,Autofluor counter
COC(=O)c1ccc(OCCn2cnc3ccccc3c2=O)cc1,-1,-1,-1,19676*
CC(Oc1ccccc1)c1ccnn1S(=O)(=O)c1ccccc1 (configuration not stated),-4,8,1,4105
CCc1cccc(CC)c1NC(=O)C1CN(S(=O)(=O)c2ccccc2)CCN1S(=O)(=O)c1ccccc1 (configuration not stated),3,-6,2,2655
O=C(OCCCN1CCCC1)C1(c2ccccc2)CCCC1,-2,-5,?,24071*
O=C(c1cccc(S(=O)(=O)N2CCOCC2)c1)N1CCCCCC1,2,-2,-2,23147*
CCCCNC(=O)CN1C(=O)C(CC)Oc2ccc(Cl)cc21 (configuration not stated),5,13,1,7447
CCC1CCCCN1CCCNC(=O)Cn1nc(C)n2nc(-c3ccccc3)cc2c1=O (configuration not stated),0,7,0,5307
CCOC(=O)C(C(=O)N(C)Cc1ccccc1)C1CCCCC1 (configuration not stated),9,?,3,3576
Nc1ccn([C@@H]2O[C@H](CNC(=O)[C@H]3CCC(=O)N3)[C@@H](O)[C@H]2O)c(=O)n1,-7,0,0,3696
CCn1c(Cc2ccccc2)nnc1SCC(=O)NC(C)(C)C,-5,-8,-1,11399
